Screening data from PubChem.
A selection: hits, their analogues and other compounds. The true share with any hit is near 0.5%.
E coli growth-1 – E. coli growth inhibition, primary screen, OD600; Escherichia coli growth, 23 h; hits give low values; OD600 absorbance (no concentration beside the values); actives 0.21% (n = 330,000); AID 1053175, 2014;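 active = OD600 absorbance below the run mean of sample wells minus 3.6 SD, in any replicate, cut at about 0.56 in these data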
phage Ecoli inh – growth loss of phage-infected E. coli, primary screen, RecBCD inhibitor project, absorbance, with phage, HTS; AID 651602, 2012; actives 0.26% (n = 360,000); inhibition, % at 11.9 µM; in the data active = inhibition above about 11%
AddAB inh – growth inhibition of E. coli expressing H. pylori AddAB, primary screen, AddAB inhibitor project, absorbance. inhibition, % at 11.9 µM. actives 0.29% (n = 330,000). AID 435030, 2010; in the data active = inhibition above about 12%;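 note: 0% = vehicle wells of infected cells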
Tat transport – E. coli Tat export inhibitors, primary screen, MC4100, TorA-mCherry reporter, fluorescence, single point; inhibition, % at 10 µM; actives 0.036% (n = 340,000);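 active = mean replicate inhibition at least 50% and at least half of replicates individually reaching 50%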;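 note: exported cargo escapes ClpAP degradation while cytoplasmic cargo is degraded and loses fluorescence; 0% = median of neutral control wells and 100% = median of NaSCN control wells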
E coli growth-2 – E. coli V3065 growth inhibition, primary screen, counter-screen for AddAB inhibitor project, absorbance, OD600 | inhibition, % at 11.9 µM | AID 449728, 2010 | 18 h | actives 0.27% (n = 330,000);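 active = inhibition above the campaign's mean inhibition across all tested compounds plus 3 SD, cut at about 9.9% in these data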;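 note: uninfected addAB+ strain grown without phage in ampicillin broth; 0% = DMSO wells and 100% = ciprofloxacin 0.95 µg/ml wells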
AddAB confirm – growth loss of phage-infected E. coli expressing H. pylori AddAB, confirmation, AddAB inhibitor project, absorbance, E. coli V3065, T4 phage, triplicate; shares compounds with AddAB inh; OD; T4 phage with gene 2 nonsense mutations; inhibition, % at 11.9 µM; actives 64% (n = 880); AID 488942, 2010;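 active = mean inhibition above a set limit taken from the earlier primary screen, cut at about 13% in these data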;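 note: higher means less bacterial growth since AddAB block lets phage replicate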
RecBCD counter – growth loss of RecBCD+ E. coli with mutant T4 phage, counter-screen for AddAB inhibitor project, absorbance, V66 E. coli | shares compounds with AddAB inh | OD growth | inhibition, % at 11.9 µM | actives 73% (n = 880) | AID 488955, 2010;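 active = mean inhibition above the mean of solvent-only control wells plus 3 SD, cut at about 4% in these data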;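 note: optical density read after an 18 h incubation at 37 °C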
bact viab count – bacterial viability inhibition counter-screen, confirmation, counter-screen for AddAB inhibitor project, absorbance; shares compounds with AddAB inh; absorbance (AddAB counterscreen); inhibition, % at 11.9 µM; actives 35% (n = 880); AID 488956, 2010; in the data active = inhibition above about 25%
RecBCD conf – growth loss of phage-infected RecBCD+ E. coli, confirmation, RecBCD inhibitor project, absorbance, E. coli V66, T4 gene 2 phage; shares compounds with phage Ecoli inh; E. coli V66 + T4 2- phage, growth OD; inhibition, % at 11.9 µM; actives 45% (n = 890); AID 651982, 2013;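 active = mean inhibition over triplicates exceeding the hit threshold derived in the original primary screen, cut at about 11% in these data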
Ecoli viability – E. coli viability inhibition, counter-screen for RecBCD inhibitor project, absorbance, high throughput. shares compounds with phage Ecoli inh. absorbance (OD) growth. inhibition, % at 11.9 µM. actives 29% (n = 890). AID 651983, 2013; in the data active = inhibition above about 20%;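 note: E. coli strain V66 grown with compound alone and no phage infection; 0% = bacteria with DMSO vehicle only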
AddAB counter – growth loss of phage-infected AddAB-carrying E. coli, confirmation, counter-screen for RecBCD inhibitor project, absorbance, E. coli V3065, T4 phage | shares compounds with phage Ecoli inh | E. coli expressing H. pylori AddAB + T4 phage, OD growth; gene 2 mutant T4, recBCD-deleted host | inhibition, % at 11.9 µM | actives 45% (n = 890);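 active = mean inhibition above the solvent-only control wells' mean plus 3 SD, cut at about 22% in these data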;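 note: higher means less bacterial growth from phage killing when AddAB is blocked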
The depositor's hits bear a star; . = no result given.

SMILES	E coli growth-1	phage Ecoli inh	AddAB inh	Tat transport	E coli growth-2	AddAB confirm	RecBCD counter	bact viab count	RecBCD conf	Ecoli viability	AddAB counter
CC(C)C(NC(=O)c1ccccc1)C(=O)OCC(=O)C=C1N(C)c2ccccc2C1(C)C (configuration not stated)	0.68	.	.	.	.	.	.	.	.	.	.
Cc1ccc(/C=N\NC(=O)c2ccc(Cn3cc(Br)c([N+](=O)[O-])n3)o2)o1	.	13*	36*	5	27*	73*	9.4*	51*	6	9	44*
O=c1nc(N/N=C/c2ccccn2)cn[nH]1	.	31*	29*	-26	29*	30*	31*	24	24*	32*	31*
O=C(N[C@H](CO)[C@H](O)c1ccc([N+](=O)[O-])cc1)C(Cl)Cl	0.045*	78*	89*	5	90*	87*	86*	85*	86*	88*	81*
Nc1[nH]c(=O)ncc1F	0.68	29*	28*	0	19*	45*	20*	44*	32*	24*	52*
CCn1cc(C(=O)O)c(=O)c2cc(F)c(N3CCN(C(=S)NC(=O)c4ccc(Br)cc4)CC3)cc21	.	99*	99*	44	98*	99*	99*	100*	102*	102*	103*
O=C(NNC(=O)c1cc(F)c(F)cc1Cl)c1ccc(NS(=O)(=O)c2cccs2)cc1	0.65	1	-1	5	1	.	.	.	.	.	.
C#CCNC(=O)C1=CC(c2ccc(C(F)(F)F)cc2)CC(OCc2ccc(CO)cc2)O1 (configuration not stated)	0.71	.	.	.	.	.	.	.	.	.	.
COC(=O)C(=CC=Cc1ccccc1)NC(=O)c1ccccc1	0.67	.	.	.	.	.	.	.	.	.	.
CCn1cc(C(=O)O)c(=O)c2cc(F)c(NN=Cc3ccccc3)cc21	0.66	.	.	.	.	.	.	.	.	.	.
O=c1c(O)c(-c2cccs2)oc2ccccc12	0.68	12*	23*	3	25*	9	11*	4	5	8	12
COc1ccc(C(=O)N/N=C(\C)c2ccccn2)cc1OC	.	-4	1	0	1	.	.	.	.	.	.
C#C[C@]1(O)CCC2C3CCC4=CC(=O)CCC4C3CC[C@@]21CC (some centres not stated)	0.69	.	.	.	.	.	.	.	.	.	.
Cc1ccc(N2C(=O)N3C(c4ccc(Cl)cc4)C4C(=O)N(C5CCCCC5)C(=O)C4[C@]3(Cc3ccccc3)C2=O)cc1 (some centres not stated)	0.74	.	.	.	.	.	.	.	.	.	.
O=S1(=O)CCOC2Cc3ccccc3C2N1Cc1ccccc1F (configuration not stated)	0.68	.	.	.	.	.	.	.	.	.	.
CCN(CC)c1ccc(C(=O)NNC(=O)CCl)cc1	.	0	-1	6	2	.	.	.	.	.	.
CCCNC(=O)c1ccc2c(=O)c(O)c(-c3ccc(C)cc3)[nH]c2c1	.	21*	23*	-12	25*	20*	16*	16	8	11	23*
CCC(=O)NC(c1cc(Cl)c2cccnc2c1O)C(C)C (configuration not stated)	0.66	18*	15*	-3	17*	4	12*	5	5	8	13
Oc1c(C(Nc2cccc(C(F)(F)F)c2)c2ccncc2)ccc2cccnc12 (configuration not stated)	0.65	1	-7	4	-9	.	.	.	.	.	.
COc1cccc(/C=N/NC(=O)c2cc(-c3cccn3C)n[nH]2)c1O	.	12*	4	-6	4	.	.	.	6	9	20
